VACV Venus inh = qHTS for Stage-Specific Inhibitors of Vaccinia Orthopoxvirus: Venus Reporter Primary qHTS | Vaccinia virus Venus reporter expression, fluorescence | Potency, µM (highest dose often 36.5 µM), for inactives: top-dose activity change, negative = inhibition, actives largely listed as inhibitors | actives 0.46% (n = 330,000) | AID 720580, 2013; calls by dose curve; tested in A549 cells; further: potency means the concentration at half of the fitted maximal effect; nearly all actives have a fitted effect of over 30% in size
Vaccinia mCherry = qHTS for Stage-Specific Inhibitors of Vaccinia Orthopoxvirus: mCherry Reporter Primary qHTS; Potency, µM (titrated, usually from 36.5 µM), without a hit: top-dose activity change, negative = inhibition, most hits filed as inhibitors; AID 720579, 2013; actives 0.63% (n = 310,000); Vaccinia virus mCherry reporter infection, fluorescence; calls by dose curve; tested in A549 cells; further: potency means the concentration at half of the fitted maximal effect; nearly all actives have a fitted effect of over 35% in size
LASV entry inh = qHTS for Inhibitors of binding or entry into cells for Lassa Virus; Lassa virus pseudotype entry inhibition, cell reporter; Potency, µM (highest dose often 37.9 µM), for the others: top-dose activity change, negative = inhibition, actives largely listed as inhibitors; actives 1.2% (n = 300,000); calls by dose curve; tested in HEK293 cells; further: potency means the concentration at half of the fitted maximal effect; nearly all actives have a fitted effect of over 50% in size
HCMV inh = qHTS Assay for inhibitors of the human cytomegalovirus (HCMV) | HFF cells, HCMV-luciferase reporter, 72 h; stronger effect = lower value | activity change, negative = inhibition, % at 57.5 µM | actives 4.5% (n = 410,000); in the data active means activity change below about -60%; inconclusive means no clear call, values can overlap the other calls; inactive means above about -39%
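HFF cells seeded 16 h at 37C, treated with compounds, infected with luciferase-reporter HCMV at MOI 1 PFU/cell; luciferase read at 72 h post infection, normalized to buffer-only and Salinomycin controls.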
FMDV inh = High Throughput Screening for Foot and Mouth Disease Virus Antivirals. Potency, µM (titrated, usually from 57.9 µM), for inactives: top-dose activity change, negative = inhibition, hits mostly inhibitors. actives 1.2% (n = 410,000). AID 1159524, 2015. FMDV antiviral cell-based qHTS; calls by dose curve; tested in HEK293T cells; further: read-out not given here; potency means the concentration at half of the fitted maximal effect; nearly all actives have a fitted effect of over 45% in size
MARV entry inh = qHTS for inhibitors of binding or entry into cells for Marburg Virus; Marburg virus pseudotyped entry inhibition, cell reporter; Potency, µM (doses to about 37.8 µM), without a hit: at the highest dose activity change, negative = inhibition, actives largely listed as inhibitors; actives 1.8% (n = 300,000); AID 540276, 2011; calls by dose curve; tested in HEK293 cells; further: potency means the concentration at half of the fitted maximal effect
* marks the source's active call; other numbers are inactive results; i = inactive; ? = inconclusive; nt = no result given; ! = repeats disagree; [ ] = remark or other dose. Compounds with a hit are over-represented: about 6.5% of the library has one in this group of screens. On the % scale 0 is the no-effect control and ±100 the full control effect.

SMILES	VACV Venus inh	Vaccinia mCherry	LASV entry inh	HCMV inh	FMDV inh	MARV entry inh
CCOC(=O)c1c(C)[nH]c(C)c1S(=O)(=O)N1CCC(C(=O)N2CCN(c3cc(C)ccc3C)CC2)CC1	?	?	-17.4%[46.1 µM]	-14.2	-24.2%	nt
Cc1ccc(C)c(NC(=O)CN(C)C(=O)c2ccc3[nH]c4c(c3c2)CC(C)CC4)c1 (stereo not given)	?	?	0.562µM*	-29.8	-19.8%	-29.9%
CC(Sc1ncn[nH]1)C(=O)NCc1ccccc1 (stereo not given)	-10.7%	-15.8%	-1.5%[46.1 µM]	-98.6*	-27.3%	13.8%[46.1 µM]
COc1cc(NS(=O)(=O)c2ccc(NC(=O)c3ccc(Cl)cc3Cl)cc2)nc(OC)n1	1.7%	-13.1%	6.6%[46.1 µM]	9.1	-9.8%	nt
CC#CC#Cc1cccc(=O)o1	-19.8%	-19.2%	nt	-88.9*	-25.6%	nt
COc1ccc(NS(=O)(=O)c2ccc(C)c(NC(=O)CN3C(=O)NC4(CCCC4)C3=O)c2)cc1	nt	nt	nt	-66.3*	36.3%	nt
COCCN(Cc1cc2cc3c(cc2nc1Cl)OCO3)C(=O)c1ccc(C)cc1	nt	nt	nt	-69.5*	?	nt
O=C(N/N=C/c1ccccn1)c1cc(-c2ccc(Br)cc2)nc2ccccc12	?	?	?	-99.6*	-12.4%	?
Cc1ccccc1OCC(=O)Nc1ccc(C(=O)OCc2cc(=O)n3c(C)csc3n2)cc1	0.5%	i	10.9%[46.1 µM]	-86.7*	4.4%	nt
O=c1c2ccccc2[nH]c(=S)n1CCCN1CCN(c2ccccc2)CC1	7.3%	?	?	-67.4*	-30.0%	?
CCc1cccc(NC(=O)CSC2=Nc3ccccc3N=C(c3ccc(F)cc3)C2)c1	-13.9%	-11.1%	-0.1%[46.1 µM]	-34.6	-22.7%	nt
C/C=C/Cn1c(SCc2ccccc2)nc2c1c(=O)[nH]c(=O)n2C	?	nt	12.6µM*	18.0	?	?
COc1ccc(NC(=O)C2CCC(CNS(=O)(=O)c3ccc(Br)s3)CC2)cc1OC (stereo not given)	-24.1%	-26.5%	-5.0%[46.1 µM]	-20.8	-13.7%	-11.0%[46.1 µM]
Cc1ccc(OCC(O)Cn2c(=N)n(CCN3CCCCC3)c3ccccc32)cc1 (stereo not given)	-25.6%	-26.7%	?	-82.4*!	?	8.2µM*
CCOC(=O)c1c(C)[nH]c(C)c1S(=O)(=O)N1CCCC(C(=O)N2CCN(c3cccc(Cl)c3)CC2)C1 (stereo not given)	?	?	?	-72.7*	-29.1%	nt
O=C1C=C(Nc2ccccc2C(=O)O)c2ccccc2C1=O	nt	nt	nt	0.0	-25.5%	nt
CCCC(=O)Nc1ccc(Oc2ccc(NC(=O)CCC)cc2)cc1	nt	nt	2.0%	5.8	-5.4%	1.8%
O=C(CF)N(O)c1ccc(C=Cc2ccccc2)cc1	?	?	1.12µM*	-79.4*	15.8%	1µM*
Fc1ccc(CN(Cc2ccccc2)C(c2cccs2)c2nnnn2C2CCCCC2)cc1 (stereo not given)	-24.7%	-15.0%	?	-76.5*	7.3%	?
O=C(Nc1sc2c(c1C(=O)O)CCCC2)c1ccc(Cl)cc1	-27.1%	-8.6%	7.94µM*	16.9	6.8%	6.31µM*
Cc1cc(=O)oc(C)c1C(=O)Nc1ccc2ncccc2c1	nt	nt	0.3%	-31.1	-11.3%	1.1%
CC(C1CC2CCC1C2)N1CC(O)=C(c2nc3ccccc3[nH]2)C1=N (stereo not given)	5.01µM*	7.08µM*	-1.7%	-23.8	-5.0%	?
CC(C)NCC(O)COc1ccc(CC(N)=O)cc1 (stereo not given)	-15.2%	-8.7%	-15.5%	55.6	-13.1%	1.6%
NC(=Nc1ccccc1)NC(=O)c1nc(Cl)c(N)nc1N	?	-14.1%	?	nt	17.3%	?
CCOc1ccc(CCNC(=O)c2nn(C)c3c2CSc2ccccc2-3)cc1	-15.3%	-15.2%	3.4%[46.1 µM]	?	-24.0%	-19.1%[46.1 µM]
SMILES	VACV Venus inh	Vaccinia mCherry	LASV entry inh	HCMV inh	FMDV inh	MARV entry inh
CCOc1ccccc1N(C)C(=O)c1cc(S(=O)(=O)NCc2ccc(C)cc2)ccc1F	-0.8%	-14.8%	-23.0%[46.1 µM]	-34.1	-22.7%	nt
COc1cc2c(oc(=O)c3cc(C)cc(OC)c32)c2c(C3OC(C)C(O)C(C)(O)C3O)ccc(O)c12 (stereo not given)	?	?	?	-68.7*	0.0%	?
CC(Oc1ccccc1)C(=O)N[C@@H]1C(=O)N2C(C(=O)O)C(C)(C)S[C@H]12 (stereo not given in full)	-9.0%	i	nt	nt	nt	nt
Cc1cc2c(cc3c(SCC(=O)Nc4cccc(Cl)c4C)nnc(C)n32)o1	-10.6%	-6.4%	17.9%[46.1 µM]	1.9	20.7%	nt
O=C(c1cnn(-c2ccccc2)c1)c1ccc2ccccc2c1O	-10.0%	-10.9%	1.7%	62.4	63.2%	-21.8%
CC(C)(C)c1cc(CSC(=S)NC2CCS(=O)(=O)C2)c(Br)c(C(C)(C)C)c1 (stereo not given)	-5.6%	-14.3%	?	37.0	15.8µM*	?
CN(C)C(=C(C#N)C#N)N1CCN(c2ccc(Cl)cc2)CC1	-6.9%	-25.0%	1.2%	?	-9.3%	0.5%[46.1 µM]
CC(=O)Nc1ccc2c(c1)Cc1cc(N3C(=O)C=CC3=O)ccc1-2	-5.2%	i	?	-65.9*	-26.6%	?
O=C(NCC1Cc2cc(-c3cnc4ccccc4c3)cc(F)c2O1)c1cnsn1 (stereo not given)	?	?	nt	nt	-0.3%	nt
O=C1CSC(=S)N1c1cccc(Br)c1	9.5%	13.6%	?	-77.3*	?	?
Nc1ccc(C#Cc2ccccc2)cc1	nt	nt	19.4%	-14.3	16.7%	-21.9%
Cc1nc2cncnc2n(C2CC2)c1=O	nt	nt	nt	nt	-13.5%	nt
COCC(=O)Nc1cc(C(=O)NCCc2ccccc2)ccc1Cl	-8.7%	-9.7%	10µM*	-15.1	-15.3%	?
CCCc1ccc(OCc2ccc(C(=O)Nc3ccccc3C(=O)OC)o2)cc1	-9.1%	-6.7%	?	85.6	38.8%	28.1%[46.1 µM]
O=C(Nc1cccc([N+](=O)[O-])c1)Nc1ccc2c(c1)CCC2	-27.2%	-28.1%	?	-103.4*	-27.2%	?
COc1ccc(-c2nc3cnc(Oc4cccc(Cl)c4)nc3n(C[C@H]3CCCO3)c2=O)cc1	nt	nt	nt	nt	-8.5%	nt
COc1ccc(C(c2c(C)[nH]n(-c3ccccc3)c2=O)c2c(C)[nH]n(-c3ccccc3)c2=O)cc1OC	-9.9%	i	12.5%	-11.1	-12.8%	-1.2%
NNC(=O)c1[nH]c2ccccc2c1-c1ccccc1	?	-12.5%	nt	-95.2*	-19.5%	nt
COC(=O)[C@@H]1CCCN1Cc1ccc2c(c1)CN(Cc1ccccc1F)CCO2	2.9%	-9.6%	nt	nt	-2.5%	nt
COCCCNC(=O)C[C@@H]1C[C@@]2(C(=O)OC)CC(C)(C)CC=C2N(Cc2ccc3c(c2)OCO3)C1=O	2.8%	-25.1%	nt	-62.4*	0.6%	nt

High-throughput results deposited in PubChem BioAssay by National Center for Advancing Translational Sciences (NCATS).
